# Measurements published in PubChem BioAssay (NCI).
# The panel holds about 83,000 compounds, 20% with a hit somewhere; the sample as a whole holds those more often.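 Compound tested at a single concentration for 48 hours in 96-well plates; a percent growth value below 10 was scored as active.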 Values without a mark were called inactive. The source made the active and inactive calls.
# Legend:
# Assay in all cases: NCI-60 one-dose screen, 48 h (100 = growth as untreated, 0 = no growth, -100 = all killed)
# Conditions in all cases: 10 µM
# [1] = tested on: 786-0 renal
# [2] = tested on: MALME-3M melanoma
# [3] = tested on: MDA-MB-231 breast
# [4] = tested on: UACC-257 melanoma
# [5] = tested on: SK-MEL-28 melanoma
# [6] = tested on: SK-MEL-2 melanoma
# [7] = tested on: EKVX NSCLC
# [8] = tested on: SN12C renal
# [9] = tested on: TK-10 renal
# [10] = tested on: CAKI-1 renal
# [11] = tested on: A498 renal
# [12] = tested on: OVCAR-8 ovarian
# [13] = tested on: OVCAR-5 ovarian
# [14] = tested on: IGROV1 ovarian
# [15] = tested on: OVCAR-3 ovarian
# [16] = tested on: HS 578T breast
# [17] = tested on: NCI/ADR-RES ovarian
# [18] = tested on: BT-549 breast
# [19] = tested on: MDA-MB-435 melanoma
# [20] = tested on: SW-620 colon
Structure (SMILES),growth [1],growth [2],growth [3],growth [4],growth [5],growth [6],growth [7],growth [8],growth [9],growth [10],growth [11],growth [12],growth [13],growth [14],growth [15],growth [16],growth [17],growth [18],growth [19],growth [20]
O=C(CSc1nc2ccccc2c(=O)n1-c1ccc(Cl)cc1)Nc1ccc(-c2nc3ccccc3[nH]2)cc1,-76.9% (active),-78.1% (active),-14.8% (active),13.3%,-62% (active),82.1%,27.4%,-37.2% (active),-31.9% (active),-67.9% (active),109%,-17.8% (active),67.8%,53.2%,-35.5% (active),-27.4% (active),-3.44% (active),35.6%,-16% (active),7.92% (active)
COc1ccc(-n2c(SCC(=O)NNS(=O)(=O)c3ccccc3)nc3ccc(Cl)cc3c2=O)cc1,101%,117%,89.3%,117%,98.3%,100%,95.6%,94.1%,109%,80.4%,90%,101%,102%,103%,105%,99.7%,105%,105%,103%,105%
COc1ccc(NCc2cn(-c3ccc(C(=O)O)cc3)nc2-c2ccc(F)cc2)cc1C(F)(F)F,78.2%,27.3%,82.6%,64.9%,33.3%,-30.9% (active),45.5%,32.2%,95.7%,65.2%,112%,37.5%,72.4%,49.9%,53.4%,48.7%,64.4%,33.2%,36.8%,60.1%
O=C(Nc1ccc(Oc2ncnc3scc(Nc4n[nH]c(=S)s4)c23)cc1)C1(C(=O)Nc2cccc(C(F)(F)F)c2)CC1,107%,95.8%,92.7%,110%,108%,113%,97.1%,108%,143%,81.6%,122%,103%,87.9%,70%,104%,100%,104%,96.1%,105%,103%
C#C[C@]1(O)CC[C@H]2[C@@H]3CC=C4c5sc(Nc6ccc(N(C)C)cc6)nc5CC[C@]4(C)[C@H]3CC[C@@]21C,-54.6% (active),-44.7% (active),-10.7% (active),45.9%,-21.6% (active),-33.1% (active),24.7%,12.1%,42.3%,2.6% (active),-42.4% (active),0.0481% (active),21.7%,9.97% (active),2.6% (active),-7.74% (active),9.68% (active),-58.8% (active),5.17% (active),4.36% (active)
Fc1ccc(/C=C/c2nc3ccccc3n3c(-c4ccc(Cl)cc4)nnc23)cc1,73.4%,7.93% (active),70%,96.7%,89.1%,102%,74.6%,78.1%,112%,62.3%,111%,72.6%,96.3%,72.2%,76.9%,80.5%,70.4%,79.3%,78.4%,44.3%
O=C(c1ccc(Cl)cc1)C(c1c[nH]c2ccccc12)c1c[nH]c2ccccc12,-87.6% (active),-91.5% (active),3.98% (active),-39.8% (active),-92.5% (active),-66.5% (active),-69% (active),-59.7% (active),-62.2% (active),-90.3% (active),58.9%,-92.8% (active),-60.7% (active),-19.4% (active),-84% (active),27.2%,11%,-38.2% (active),-68.6% (active),-52.6% (active)
Fc1ccc(-c2csc(Nc3cccc(Nc4nc(-c5ccc(F)cc5)cs4)c3)n2)cc1,68.8%,83%,64.6%,74.6%,76.4%,34.7%,39.8%,47.2%,94.5%,46.4%,78.3%,67.9%,65.5%,41.8%,57.5%,69.3%,63.7%,64%,63.1%,70.3%
Cn1cc(-c2cc(N)n3nc(-c4cn(C)c5ccccc45)cc3n2)c2cc(F)ccc21,-89.4% (active),-78.5% (active),-56% (active),-86.4% (active),-80.4% (active),-92.5% (active),-50.1% (active),-67% (active),-58.6% (active),-80.9% (active),-68.9% (active),-94.9% (active),-52.6% (active),-41.5% (active),-75% (active),-24.1% (active),-21.1% (active),-69.9% (active),-81.1% (active),-54.4% (active)
Cc1ccc(S(=O)(=O)N2CCN(S(=O)(=O)c3oc(-c4ccccc4)nc3C#N)CC2)cc1,86.6%,92.7%,100%,73.3%,78.2%,75%,81.7%,76.8%,77%,69.8%,88.4%,84.7%,91.1%,80.5%,92.5%,95.2%,83%,76.1%,77.6%,90%
CC1[C@H]2[C@H](C[C@H]3[C@@H]4CC=C5c6sc(Nc7cccc(Cl)n7)nc6CC[C@]5(C)[C@H]4CC[C@@]32C)O[C@]12CC[C@@H](C)CO2 (stereo not given in full),105%,117%,82.4%,82%,100%,76.9%,83.8%,94.5%,171%,84.8%,92.6%,74.2%,113%,99.2%,93.7%,106%,94%,83.5%,75.8%,104%
Cc1ccc(-c2nc(C#N)c(S(=O)(=O)N3CCN(S(C)(=O)=O)CC3)o2)cc1,-76.2% (active),-76.8% (active),77.6%,57.7%,34.3%,75.5%,101%,78.1%,97%,72%,132%,25.5%,76.9%,54.9%,-22% (active),100%,57.6%,58%,57.9%,-71.8% (active)
COc1ccc(C2c3sc4ccc(C)cc4c3Oc3nc[nH]c(=O)c32)cc1 (stereo not given),103%,84.8%,83.6%,88.2%,80.9%,68.8%,92.7%,91.7%,137%,60%,119%,98.1%,113%,83.6%,89%,78.5%,65.4%,77.9%,-0.755% (active),67.1%
COc1cc(-c2nc3ccc(C)cc3[nH]2)ccc1OCc1nnc(-c2ccccc2Br)o1,31.4%,66.8%,69.7%,78.3%,70.4%,85.2%,64.6%,76.1%,116%,66%,108%,63.3%,77.5%,90.3%,75.7%,62.2%,75%,55.7%,85.4%,91.9%
CCn1c(SCC(=O)Nc2ccc(-c3nc4ccccc4[nH]3)cc2)nc2ccccc2c1=O,-89.1% (active),-83.6% (active),-71.1% (active),-84.6% (active),-76.7% (active),-79.4% (active),-42.5% (active),-77.7% (active),-95.4% (active),-99.2% (active),-75% (active),-85.5% (active),-44.4% (active),-52.5% (active),-66.1% (active),-37.8% (active),-42.6% (active),-83.6% (active),-94.7% (active),-35.5% (active)
